# Source: paper PMC5540273 (PLoS ONE, 2017)
# Read-outs that look alike come from different tables or passages of the source.
# What was measured:
# CSNK1G1 = conditions: concentration: 1 μM, replicates: in singlicate; n = 1
# CSNK1G2 = conditions: concentration: 1 μM, replicates: in singlicate; n = 1
# CSNK1G3 = conditions: concentration: 1 μM, replicates: in singlicate; n = 1
# CSNK2A1 = conditions: n = 1
# CSNK2A2 = conditions: n = 1
# CTK = system: T1, CTK; conditions: concentration: 1 μM, replicates: in singlicate; n = 1
# T1 construct: gene MATK
# DAPK1 = conditions: concentration: 1 μM, replicates: in singlicate; n = 1
# DAPK2 = conditions: concentration: 1 μM, replicates: in singlicate; n = 1
# DAPK3 = conditions: concentration: 1 μM, replicates: in singlicate; n = 1
# DCAMKL1 = system: T2, DCAMKL1; conditions: concentration: 1 μM, replicates: in singlicate; n = 1
# T2 construct: gene DCLK1
# DCAMKL2 = system: T3, DCAMKL2; conditions: concentration: 1 μM, replicates: in singlicate; n = 1
# T3 construct: gene DCLK2
# DCAMKL3 = system: T4, DCAMKL3; conditions: concentration: 1 μM, replicates: in singlicate; n = 1
# T4 construct: gene DCLK3
# DDR1 = conditions: concentration: 1 μM, replicates: in singlicate; n = 1
# DDR2 = conditions: concentration: 1 μM, replicates: in singlicate; n = 1
# DLK = system: T5, DLK; conditions: concentration: 1 μM, replicates: in singlicate; n = 1
# T5 construct: gene MAP3K12
# DMPK2 = system: T6, DMPK2; conditions: concentration: 1 μM, replicates: in singlicate; n = 1
# T6 construct: gene CDC42BPG
# DMPK = conditions: concentration: 1 μM, replicates: in singlicate; n = 1
# DRAK1 = system: T7, DRAK1; conditions: concentration: 1 μM, replicates: in singlicate; n = 1
# T7 construct: gene STK17A
# DRAK2 = system: T8, DRAK2; conditions: concentration: 1 μM, replicates: in singlicate; n = 1
# T8 construct: gene STK17B
# DYRK1A = conditions: concentration: 1 μM, replicates: in singlicate; n = 1
# [1] = concentration: 1 μM, replicates: in singlicate
# 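Note: KINOMEscan kinase panel screen.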
smiles,measurement,setting,value
Cn1cc(-c2cnc(N)c3c(-c4ccc5c(c4)CCN5C(=O)Cc4ccccc4)csc23)cn1 [GSK2593074],%Inh,CSNK1G1,21%
same,%Inh,CSNK1G2,7%
same,%Inh,CSNK1G3,22%
same,%Inh,CSNK2A1; 1 µM,0%
same,%Inh,CSNK2A2; 1 µM,1%
same,%Inh,CTK,62%
same,%Inh,DAPK1,38%
same,%Inh,DAPK2,21%
same,%Inh,DAPK3,7%
same,%Inh,DCAMKL1,0%
same,%Inh,DCAMKL2,0%
same,%Inh,DCAMKL3,5%
same,%Inh,DDR1,97.7%
same,%Inh,DDR2,24%
same,%Inh,DLK,0%
same,%Inh,DMPK2,81%
same,%Inh,DMPK,0%
same,%Inh,DRAK1,0%
same,%Inh,DRAK2,9%
same,%Inh,DYRK1A,0%
Cc1ccc(NC(=O)c2ccc(Cl)c(Cl)c2)cc1-c1ccc(C(=O)Nc2ccncc2)cc1 [GSK1398460],%Inh,CSNK1G1,12%
same,%Inh,CSNK1G2,16%
same,%Inh,CSNK1G3,36%
same,%Inh,CSNK2A1; [1],0%
same,%Inh,CSNK2A2; [1],2%
same,%Inh,CTK,0%
same,%Inh,DAPK1,11%
same,%Inh,DAPK2,0%
same,%Inh,DAPK3,18%
same,%Inh,DCAMKL1,22%
same,%Inh,DCAMKL2,10%
same,%Inh,DCAMKL3,17%
same,%Inh,DDR1,100%
same,%Inh,DDR2,69%
same,%Inh,DLK,0%
same,%Inh,DMPK2,0%
same,%Inh,DMPK,0%
same,%Inh,DRAK1,0%
same,%Inh,DRAK2,3%
same,%Inh,DYRK1A,14%
Nc1ncnc2scc(-c3ccc(NC(=O)Cc4cc(F)ccc4F)cc3)c12.O=C(O)C(F)(F)F [SB-731254-M],%Inh,CSNK1G1,26%
same,%Inh,CSNK1G2,36%
same,%Inh,CSNK1G3,40%
same,%Inh,CSNK2A1; [1],13%
same,%Inh,CSNK2A2; [1],14%
same,%Inh,CTK,67%
same,%Inh,DAPK1,0%
same,%Inh,DAPK2,100%
same,%Inh,DAPK3,100%
same,%Inh,DCAMKL1,27%
same,%Inh,DCAMKL2,11%
same,%Inh,DCAMKL3,16%
same,%Inh,DDR1,58%
same,%Inh,DDR2,24%
same,%Inh,DLK,0%
same,%Inh,DMPK2,23%
same,%Inh,DMPK,6%
same,%Inh,DRAK1,3%
same,%Inh,DRAK2,10%
same,%Inh,DYRK1A,12%
Cc1ccccc1CC(=O)N1CCc2cc(-c3cn(C)c4ncnc(N)c34)ccc21 [GSK2603346],%Inh,CSNK1G1,12%
same,%Inh,CSNK1G2,5%
same,%Inh,CSNK1G3,17%
same,%Inh,CSNK2A1; [1],30%
same,%Inh,CSNK2A2; [1],15%
same,%Inh,CTK,14%
same,%Inh,DAPK1,0%
same,%Inh,DAPK2,0%
same,%Inh,DAPK3,0%
same,%Inh,DCAMKL1,0%
same,%Inh,DCAMKL2,0%
same,%Inh,DCAMKL3,0%
same,%Inh,DDR1,56%
same,%Inh,DDR2,13%
same,%Inh,DLK,4%
same,%Inh,DMPK2,74%
same,%Inh,DMPK,0%
same,%Inh,DRAK1,0%
same,%Inh,DRAK2,0%
same,%Inh,DYRK1A,17%
Cc1ccc(O)cc1Nc1ccnc2cc(-c3ccc(CN4CCCCC4)o3)ccc12 [GW557777],%Inh,CSNK1G1,6%
same,%Inh,CSNK1G2,5%
same,%Inh,CSNK1G3,7%
same,%Inh,CSNK2A1; [1],0%
same,%Inh,CSNK2A2; [1],0%
same,%Inh,CTK,27%
same,%Inh,DAPK1,16%
same,%Inh,DAPK2,3%
same,%Inh,DAPK3,1%
same,%Inh,DCAMKL1,25%
same,%Inh,DCAMKL2,10%
same,%Inh,DCAMKL3,0%
same,%Inh,DDR1,98.1%
same,%Inh,DDR2,94.5%
same,%Inh,DLK,0%
same,%Inh,DMPK2,7%
same,%Inh,DMPK,0%
same,%Inh,DRAK1,10%
same,%Inh,DRAK2,0%
same,%Inh,DYRK1A,0%
Cc1nn2c(=O)cc(N3CCO[C@H](C)C3)nc2n1Cc1cccc(Cl)c1Cl [GSK2373693],%Inh,CSNK1G1,10%
same,%Inh,CSNK1G2,0%
same,%Inh,CSNK1G3,26%
same,%Inh,CSNK2A1; [1],50%
same,%Inh,CSNK2A2; [1],63%
same,%Inh,CTK,0%
same,%Inh,DAPK1,37%
same,%Inh,DAPK2,54%
same,%Inh,DAPK3,94.7%
same,%Inh,DCAMKL1,0%
same,%Inh,DCAMKL2,6%
same,%Inh,DCAMKL3,34%
same,%Inh,DDR1,18%
same,%Inh,DDR2,0%
same,%Inh,DLK,0%
same,%Inh,DMPK2,0%
same,%Inh,DMPK,1%
same,%Inh,DRAK1,0%
same,%Inh,DRAK2,11%
same,%Inh,DYRK1A,48%
Cn1cc(-c2ccc3c(c2)CCN3C(=O)Cc2cc(F)cc(F)c2F)c2c(N)ncnc21 [GSK2634140],%Inh,CSNK1G1,23%
same,%Inh,CSNK1G2,8%
same,%Inh,CSNK1G3,18%
same,%Inh,CSNK2A1; [1],12%
same,%Inh,CSNK2A2; [1],0%
same,%Inh,CTK,0%
same,%Inh,DAPK1,0%
same,%Inh,DAPK2,0%
same,%Inh,DAPK3,0%
same,%Inh,DCAMKL1,0%
same,%Inh,DCAMKL2,0%
same,%Inh,DCAMKL3,0%
same,%Inh,DDR1,72%
same,%Inh,DDR2,27%
same,%Inh,DLK,31%
same,%Inh,DMPK2,56%
same,%Inh,DMPK,0%
same,%Inh,DRAK1,0%
same,%Inh,DRAK2,0%
same,%Inh,DYRK1A,16%
COc1cccc(C2=C(Nc3cccc(O)c3)C(=O)NC2=O)c1 [SB-390771],%Inh,CSNK1G1,9%
same,%Inh,CSNK1G2,0%
same,%Inh,CSNK1G3,15%
same,%Inh,CSNK2A1; [1],0%
same,%Inh,CSNK2A2; [1],8%
same,%Inh,CTK,0%
same,%Inh,DAPK1,14%
same,%Inh,DAPK2,0%
same,%Inh,DAPK3,16%
same,%Inh,DCAMKL1,21%
same,%Inh,DCAMKL2,0%
same,%Inh,DCAMKL3,31%
same,%Inh,DDR1,0%
same,%Inh,DDR2,17%
same,%Inh,DLK,26%
same,%Inh,DMPK2,0%
same,%Inh,DMPK,0%
same,%Inh,DRAK1,0%
same,%Inh,DRAK2,0%
same,%Inh,DYRK1A,57%
Cl.O=C(Nc1ccc(Oc2ccc3[nH]c(NC(=O)c4ccco4)nc3c2)cc1)Nc1cc(C(F)(F)F)ccc1F [GW683134],%Inh,CSNK1G1,0%
same,%Inh,CSNK1G2,0%
same,%Inh,CSNK1G3,7%
same,%Inh,CSNK2A1; [1],9%
same,%Inh,CSNK2A2; [1],0%
same,%Inh,CTK,6%
same,%Inh,DAPK1,3%
same,%Inh,DAPK2,0%
same,%Inh,DAPK3,20%
same,%Inh,DCAMKL1,19%
same,%Inh,DCAMKL2,7%
same,%Inh,DCAMKL3,0%
same,%Inh,DDR1,100%
same,%Inh,DDR2,95.7%
same,%Inh,DLK,22%
same,%Inh,DMPK2,0%
same,%Inh,DMPK,0%
same,%Inh,DRAK1,0%
same,%Inh,DRAK2,0%
same,%Inh,DYRK1A,13%
CS(=O)(=O)c1cccc(CNc2nc(Nc3ccc4c(c3)CCC(=O)N4)ncc2C(F)(F)F)c1,%Inh,CSNK1G1,0%
same,%Inh,CSNK1G2,4%
same,%Inh,CSNK1G3,0%
same,%Inh,CSNK2A1; [1],17%
same,%Inh,CSNK2A2; [1],51%
same,%Inh,CTK,0%
same,%Inh,DAPK1,0%
same,%Inh,DAPK2,0%
same,%Inh,DAPK3,11%
same,%Inh,DCAMKL1,36%
same,%Inh,DCAMKL2,0%
same,%Inh,DCAMKL3,99.4%
same,%Inh,DDR1,0%
same,%Inh,DDR2,2%
same,%Inh,DLK,13%
same,%Inh,DMPK2,0%
same,%Inh,DMPK,0%
same,%Inh,DRAK1,95.6%
same,%Inh,DRAK2,98.3%
same,%Inh,DYRK1A,85%
